Compound activity: PubChem BioAssay, National Center for Advancing Translational Sciences (NCATS)
Sfp inh = blocks B. subtilis Sfp PPTase activity | Q9F4F7 | Biochemical Sfp PPTase activity, qHTS | Potency, µM, inactives show largest response in the series, negative = inhibition, hits mostly inhibitors | actives 3.5% (n = 310,000) | AID 1490;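 note: the enzyme is Sfp with the accession as filed and its product quenches rhodamine fluorescence; 0% = enzyme reaction without inhibitor and -100% = no enzyme wells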
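Buffer: 50 mM Hepes-Na pH 7.6, 10 mM MgCl2, 0.01% Nonidet P-40, 0.01% BSA. Enzyme 15 nM, pre-exposed to compound 15 min; substrates then added and fluorescence change tracked over 30 min.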
G9a inh = inhibitors of human histone lysine methyltransferase G9a. Q96KQ7. G9a H3K9 monomethylation, AlphaScreen, 2 h. Potency, µM (titrated, usually from 102 µM), inactives show at the top dose activity, negative = inhibition, most hits filed as inhibitors. actives 8.8% (n = 350,000). AID 504332; note: % is set by controls: 0 for no effect and ±100 for the full control effect; nearly all actives have a fitted effect of over 75% in size
Target sequence (Q96KQ7 913-1193 limits assumed): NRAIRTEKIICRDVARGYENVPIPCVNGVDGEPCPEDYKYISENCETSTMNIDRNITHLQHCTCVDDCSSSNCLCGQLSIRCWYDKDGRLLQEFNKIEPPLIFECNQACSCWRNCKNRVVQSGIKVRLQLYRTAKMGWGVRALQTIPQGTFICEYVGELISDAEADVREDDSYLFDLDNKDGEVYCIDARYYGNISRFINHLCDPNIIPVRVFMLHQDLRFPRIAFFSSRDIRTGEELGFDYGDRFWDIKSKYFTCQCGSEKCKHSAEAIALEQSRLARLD
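Using a bead-based AlphaScreen, monomethylated H3K9 product from 2 h room-temperature reactions (G9a 20 nM, peptide 500 nM, SAM 20 uM) was detected with 0.5 ug/mL rabbit anti-H3K9me1 antibody.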
JMJD2A Tudor = JMJD2A Tudor domain (human) inhibition. Potency, µM (top dose mostly 114 µM), inactives show at the highest dose activity change, negative = inhibition, most hits filed as inhibitors. O75164. AID 504339. AlphaScreen JMJD2A-Tudor / H3K4me3 peptide binding. actives 4.4% (n = 390,000); note: % is set by controls: 0 for no effect and ±100 for the full control effect; nearly all actives have a fitted effect of over 50% in size
HP1b chromo inh = inhibitors of HP1-beta chromodomain binding to methylated histone tails; P83916; AlphaScreen HP1-beta / biotin-H3K9me3 peptide binding; Potency, µM (highest dose often 114 µM), for inactives: at the top dose activity change, negative = inhibition, hits mostly inhibitors; actives 0.56% (n = 390,000); note: nearly all actives have a fitted effect of over 70% in size
Target sequence (P83916 whole entry, looked up): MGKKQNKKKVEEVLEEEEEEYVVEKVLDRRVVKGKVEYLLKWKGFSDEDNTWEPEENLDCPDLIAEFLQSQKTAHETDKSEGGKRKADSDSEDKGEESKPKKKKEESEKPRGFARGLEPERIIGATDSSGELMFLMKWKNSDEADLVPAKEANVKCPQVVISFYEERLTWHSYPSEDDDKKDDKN
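AlphaScreen: HP1-beta (50 nM) preformed 30 min with biotin-H3(1-18)K9me3 peptide (50 nM) in PBS pH 7.4, 0.01% Tween-20. Compound added for 30 min at RT, then streptavidin donor/nickel chelate acceptor beads (10 ug/mL) for 30 min.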
BAZ2B inh = blocks human BAZ2B | Q9UIF8 | AlphaScreen BAZ2B-H3K14Ac peptide displacement | Potency, µM (highest dose often 114 µM), for inactives: at the top dose activity change, negative = inhibition, most hits filed as inhibitors | actives 4.4% (n = 360,000); note: % is set by controls: 0 for no effect and ±100 for the full control effect; nearly all actives have a fitted effect of over 60% in size
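Multi-concentration screen (max 110 uM) measuring displacement of acetylated histone H3 peptide from BAZ2B by AlphaScreen, using 50 nM protein, 50 nM peptide and 10 ug/mL streptavidin donor plus Ni-chelate acceptor beads.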
The depositor's hits bear a star; ? = inconclusive; . = no result shown; [ ] = another dose, or the depositor's remark. Sampled rows, rich in hits. Any-hit rate of the full collection: about 12%. Calls come from the whole dose curve; as a rule, active = well fitted curve in the direction sought with a large enough effect; inconclusive = small, poorly fitted or top-dose-only effect, or another doubt; inactive = no such curve, though single readings can be large; an effect the other way counts as inactive or inconclusive. Potency is the fitted concentration of half-maximal effect.

SMILES | Sfp inh | G9a inh | JMJD2A Tudor | HP1b chromo inh | BAZ2B inh
C[N+](C)(C)CCCCCC[N+](C)(C)C | 19% | 43%[12.7 µM] | 1% | 31% | .
COc1ccc(S(=O)(=O)N2CCCCC2)cc1NC(=O)CNc1ccc(F)cc1C | . | -6%[12.7 µM] | -28% | 7% | ?
COc1cc(/C=C2\SC(c3ccc(C)cc3)=NC2=O)ccc1O | 22µM* | 11µM* | 28µM* | ? | 22µM*
CCN(CC)c1ccc(/C=N/N2C(C)CCCC2C)c(O)c1 (centres undefined) | 2% | 45µM* | ? | -13%[57 µM] | 45µM*
Cc1ccc(S(=O)(=O)NC(=O)Nc2ccc(OC(F)F)cc2)cc1 | -2% | -14% | -15% | 24% | -16%
COc1ccc(CN(C(=O)c2ccc(-c3ccccc3)[nH]2)C(C(=O)NC(C)(C)C)c2ccncc2)cc1 (centres undefined) | 45µM* | ? | 40µM* | -10% | ?
O=C(NCCc1ccccc1)c1ccc2c(c1)OCCO2 | 16% | . | -11% | 42% | 3%
Cc1cc(C)c(C(=O)N2CCCC(CNS(=O)(=O)N(C)C)C2)o1 (centres undefined) | 12% | 8% | -12% | 58% | -13%[57.1 µM]
Cc1c(C(Nc2ccccn2)c2ccc(Cl)cc2)c(=O)n(-c2ccccc2)n1C (centres undefined) | -1% | -1%[59 µM] | -11%[57.1 µM] | 61% | -38%
COCCN1Cc2c(sc(C)c2C)N(C(=O)c2ccccc2)C1 | 13% | -12%[2.33 µM] | 11%[57.1 µM] | 46% | 9%
Cc1nc(C)c(C(=O)O)c(-c2ccsc2)c1C(=O)O | 5% | 50µM* | -15% | 10% | -5%
CCOc1ccc(/C=N/n2c(-c3ccccc3)n[nH]c2=S)cc1 | -9% | 0.5µM* | 79µM* | 23% | -29%
O=S(=O)(O)c1ccc(N=Nc2ccccc2)cc1 | 14% | ? | -24% | 21% | -10%
O=S(=O)(Nc1nc2ccccc2nc1NCCN1CCOCC1)c1cccc(Cl)c1 | 16% | ? | -16% | 49% | -2%
CCCN(CCC)CCOc1cc(C)ccc1C(C)C | -50% | 18µM* | 3.2µM* | ? | ?
CCOC(=O)c1c(-c2ccccc2)csc1NC(=O)c1cc(-c2ccc(F)cc2)on1 | . | 4µM* | 1% | -15% | -10%
COc1ccc(-c2nc3ncccn3c2Nc2ccc3c(c2)OCCO3)cc1 | -13% | -33%[59 µM] | -18% | 58% | -12%
Cc1sc2c(c1C)CN(C(C)(C)C)CN2C(=O)c1ccccc1 | -7% | 50µM* | -2% | 22% | ?
CCN(CC)S(=O)(=O)c1ccc(OC)c(-n2cnnn2)c1 | -10% | 1%[59 µM] | -3% | 55% | -6%
Cc1cc(=O)[nH]c(N/N=C/c2c[nH]c3ccccc23)n1 | 28µM* | ? | -13% | 13% | 19%
O=C(NNC(=S)NC(=O)c1ccccc1[N+](=O)[O-])c1ccccc1[N+](=O)[O-] | -2% | ? | -8% | 4% | -5%
CCCOP(=O)(c1ccc(N(C)C)cc1)C(O)c1cc(OC)ccc1OC (centres undefined) | 27% | 13% | -4% | 56% | 1%
CCN1CCN(C(=O)c2ccc(C(F)(F)F)cc2)CC1 | 17% | ? | -15% | 7% | -30%
O=C(CCN1CCN(c2ccccc2F)CC1)c1ccc(Br)cc1 | -26% | 3.2µM* | -26% | 20% | -4%
O=C(Nc1nncs1)c1cc(-c2ccncc2)nc2ccc(Cl)cc12 | 2% | 50µM* | -2% | 33% | -5%
COc1ccc(C2Nc3ccccc3C(=O)N2Cc2cccc3ccccc23)cc1COc1ccc(NC(C)=O)cc1 (centres undefined) | . | . | 79µM* | . | .
CSCCC(NS(=O)(=O)c1ccc2c(c1)Cc1cc(S(=O)(=O)NC(CCSC)C(=O)O)ccc1-2)C(=O)O (centres undefined) | 9% | ? | ? | 12% | -17%
Cc1nc(Sc2nnnn2-c2ccccc2)c(C#N)c(C)c1C | -16% | ? | -1% | 39% | 0%
